Results taken from PubChem BioAssay (Tox21).
Calls of active or inactive are those of the source. A call without a number means that no potency is given here. Unless noted, the call rests on the fitted dose curve; in most records, active means well fitted curve in the direction sought with a large enough effect in the repeat runs; inconclusive means weak or mixed curves; inactive means no such curve, though single readings can be large; an effect the other way counts as inactive or inconclusive.

Key:
[1] = qHTS assay to test for compound auto fluorescence at 535 nm (green) in HEK293 cells (AID 720680)
[2] = qHTS assay to test for compound auto fluorescence at 460 nm (blue) in HEK293 cell free culture (AID 720681); further: potency means the concentration at half of the fitted maximal effect
Summary of the method: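 Test compounds were pinned into cell-free culture medium (DMEM with 10% FBS) and fluorescence was read directly at Ex/Em 405/460 nm. Signals were expressed as fluorescence equivalents of triamterene, with DMSO vehicle as control.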

[3] = qHTS assay to test for compound auto fluorescence at 535 nm (green) in HEK293 cell free culture (AID 720682)
Summary of the method: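 Each library compound, or DMSO control, is added by pintool to medium alone, comprising DMEM and 10% FBS. Emission at 535 nm following 485 nm excitation is quantified against fluorescein.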

[4] = qHTS assay to test for compound auto fluorescence at 590 nm (red) in HEK293 cell free culture (AID 720683)
Summary of the method: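 Tox21 10K library compounds were pinned into cell-free DMEM with 10% FBS and fluorescence was read at excitation 540 nm. Activity is expressed as Rose Bengal sodium equivalency.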

[5] = qHTS assay to test for compound auto fluorescence at 590 nm (red) in HepG2 cell free culture (AID 720684)
Summary of the method: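 Measured in medium alone (MEM containing 10% FBS) following pintool addition of compound; emission at 590 nm with 540 nm excitation, referenced to Rose Bengal sodium.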

[6] = qHTS assay to test for compound auto fluorescence at 460 nm (blue) in HepG2 cell free culture (AID 720685); further: potency means the concentration at half of the fitted maximal effect
Summary of the method: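 Compound (23 nL) or DMSO pinned into cell-free MEM with 10% FBS; blue fluorescence read at 405/460 nm excitation/emission, expressed as auto-fluorescence equivalency to triamterene.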

[7] = qHTS assay to test for compound auto fluorescence at 535 nm (green) in HepG2 cell free culture (AID 720686)
[8] = qHTS assay to test for compound auto fluorescence at 460 nm (blue) in HepG2 cells (AID 720687); further: potency means the concentration at half of the fitted maximal effect
Summary of the method: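 Cells (2,000/well in MEM with 10% FBS) attached overnight at 37 C, then were exposed to compound or DMSO for 1 hr at 37 C, 5% CO2. Fluorescence read at Ex/Em 405/460 nm, expressed as triamterene-equivalent signal.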

[9] = target: Glucocorticoid receptor (Homo sapiens) (UniProt P04150); assay: qHTS assay to identify small molecule agonists of the glucocorticoid receptor (GR) signaling pathway (AID 720691; active means well fitted activation curve with a large enough effect in the signal ratio in the repeat runs, not every such curve was filed as active; inconclusive means weak or mixed curves, or effect the other way; inactive means no such curve, though single readings can be large or run the other way; the % refers to the signal ratio; further: potency means the concentration at half of the fitted maximal effect); details: GR-bla HeLa, beta-lactamase reporter ratio, 18 h; activation: at 62.4 µM (top of the series)
Glucocorticoid receptor (Homo sapiens), sequence (P04150 whole entry, looked up): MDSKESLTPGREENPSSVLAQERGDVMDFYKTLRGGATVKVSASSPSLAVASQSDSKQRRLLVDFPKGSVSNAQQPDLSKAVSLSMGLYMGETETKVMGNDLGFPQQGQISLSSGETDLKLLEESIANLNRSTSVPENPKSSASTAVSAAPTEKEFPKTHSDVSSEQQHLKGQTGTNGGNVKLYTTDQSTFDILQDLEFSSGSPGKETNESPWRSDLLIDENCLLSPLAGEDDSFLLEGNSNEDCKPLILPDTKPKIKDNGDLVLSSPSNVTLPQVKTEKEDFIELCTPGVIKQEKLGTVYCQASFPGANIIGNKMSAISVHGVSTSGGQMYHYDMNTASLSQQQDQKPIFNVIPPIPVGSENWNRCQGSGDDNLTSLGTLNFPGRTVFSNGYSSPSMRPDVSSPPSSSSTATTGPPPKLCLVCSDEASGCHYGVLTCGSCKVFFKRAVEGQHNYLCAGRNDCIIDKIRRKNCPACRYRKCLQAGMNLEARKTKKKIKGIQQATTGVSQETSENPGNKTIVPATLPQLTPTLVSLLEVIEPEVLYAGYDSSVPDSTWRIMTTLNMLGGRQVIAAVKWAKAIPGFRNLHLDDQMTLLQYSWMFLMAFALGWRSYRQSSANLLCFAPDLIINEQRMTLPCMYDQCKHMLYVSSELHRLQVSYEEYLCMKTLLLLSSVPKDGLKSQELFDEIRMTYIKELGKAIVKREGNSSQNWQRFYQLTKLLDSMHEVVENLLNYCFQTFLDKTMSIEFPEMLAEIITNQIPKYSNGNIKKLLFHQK
Summary of the method: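 Fluorescence intensity from LiveBLAzer B/G FRET substrate (2 h, room temperature) reports beta-lactamase expression driven by the glucocorticoid response element in GR-bla HeLa cells after 18 h compound exposure at 37 C.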

[10] = qHTS assay to identify small molecule antagonists of the glucocorticoid receptor (GR) signaling pathway - cell viability counter screen (AID 720693); further: nearly all actives have a fitted effect of over 55% in size; further: potency means the concentration at half of the fitted maximal effect
[11] = qHTS assay for identifying genotoxic compounds that show differential cytotoxicity against isogenic chicken DT40 cell lines with known DNA damage response pathways - wild type cell line (AID 743012); further: nearly all actives have a fitted effect of over 60% in size; further: potency means the concentration at half of the fitted maximal effect
Summary of the method: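 Wild type DT40, 300 cells/well, ~0.5 h settle at 37 C/5% CO2; compounds in DMSO added by pintool; 40 h at 37 C/5% CO2; CellTiter-Glo, 30 min RT; luminescence.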

[12] = qHTS assay for identifying genotoxic compounds that show differential cytotoxicity against isogenic chicken DT40 cell lines with known DNA damage response pathways - Rad54/Ku70 mutant cell line (AID 743015); further: nearly all actives have a fitted effect of over 60% in size; further: potency means the concentration at half of the fitted maximal effect
[13] = qHTS assay to identify small molecule antagonists of the androgen receptor (AR) signaling pathway - cell viability counter screen (AID 743033; further: nearly all actives have a fitted effect of over 45% in size; further: potency means the concentration at half of the fitted maximal effect)
[14] = qHTS assay to identify small molecule antagonists of the androgen receptor (AR) signaling pathway using the MDA cell line - cell viability counter screen (AID 743041; further: nearly all actives have a fitted effect of over 45% in size)
Summary of the method: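 Viability counter screen run alongside the AR antagonist reporter: cells seeded 5 h before compound, R1881 added, 16 h incubation at 37C without CO2, fluorescent CellTiter-Fluor signal quantified.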

[15] = target: Glucocorticoid receptor (Homo sapiens) (UniProt P04150); assay: qHTS assay to identify small molecule antagonists of the glucocorticoid receptor (GR) signaling pathway (AID 720692; active means well fitted inhibition curve with a large enough effect in the signal ratio in the repeat runs, not every such curve was filed as active; inconclusive means weak or mixed curves, or effect the other way; inactive means no such curve, though single readings can be large or run the other way; the % refers to the signal ratio)
Summary of the method: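 HeLa GR-bla cells; cmpd + dex 5 nM final, 18 h 37 C; LiveBLAzer B/G FRET substrate 2 h RT; fluorescence intensity read. Antagonist mode, qHTS.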

[16] = qHTS assay for identifying genotoxic compounds that show differential cytotoxicity against isogenic chicken DT40 cell lines with known DNA damage response pathways - Rev3 mutant cell line (AID 743014); further: nearly all actives have a fitted effect of over 55% in size; further: potency means the concentration at half of the fitted maximal effect
[17] = target: Androgen receptor (Homo sapiens) (UniProt P10275); assay: qHTS assay to identify small molecule antagonists of the androgen receptor (AR) signaling pathway using the MDA cell line (AID 743042; further: nearly all actives have a fitted effect of over 55% in size)
Androgen receptor (Homo sapiens), sequence (P10275 whole entry, looked up): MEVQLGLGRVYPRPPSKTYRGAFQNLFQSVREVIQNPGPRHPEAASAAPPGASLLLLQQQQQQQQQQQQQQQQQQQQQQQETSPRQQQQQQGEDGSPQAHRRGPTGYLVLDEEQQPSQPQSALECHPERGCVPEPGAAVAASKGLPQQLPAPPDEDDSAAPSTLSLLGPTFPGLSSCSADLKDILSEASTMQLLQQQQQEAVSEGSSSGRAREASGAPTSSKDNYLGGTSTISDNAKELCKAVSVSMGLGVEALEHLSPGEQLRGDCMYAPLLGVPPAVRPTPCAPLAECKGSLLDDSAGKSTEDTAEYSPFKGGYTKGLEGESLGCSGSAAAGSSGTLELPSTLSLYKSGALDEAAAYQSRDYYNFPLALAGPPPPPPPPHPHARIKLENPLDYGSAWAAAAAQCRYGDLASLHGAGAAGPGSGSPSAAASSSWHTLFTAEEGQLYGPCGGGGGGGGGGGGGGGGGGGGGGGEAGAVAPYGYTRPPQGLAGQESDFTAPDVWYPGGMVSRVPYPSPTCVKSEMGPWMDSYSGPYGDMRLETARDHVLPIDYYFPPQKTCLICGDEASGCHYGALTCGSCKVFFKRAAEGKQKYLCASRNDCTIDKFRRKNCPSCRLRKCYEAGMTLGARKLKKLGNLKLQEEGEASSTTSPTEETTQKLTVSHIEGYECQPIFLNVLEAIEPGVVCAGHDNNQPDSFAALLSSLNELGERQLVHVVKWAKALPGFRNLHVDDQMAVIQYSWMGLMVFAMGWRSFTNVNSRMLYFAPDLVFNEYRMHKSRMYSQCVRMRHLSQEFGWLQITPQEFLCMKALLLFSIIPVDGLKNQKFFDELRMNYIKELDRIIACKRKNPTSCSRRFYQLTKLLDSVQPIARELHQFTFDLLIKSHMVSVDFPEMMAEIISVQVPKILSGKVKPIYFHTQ
Summary of the method: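 MDA-kb2 cells (human breast carcinoma, stably carrying an MMTV-luciferase reporter responsive to AR and GR) were plated at 3,000 cells/well and preincubated 5 hr at 37C, then given compound plus R1881 agonist for 16 h. ONE-Glo luminescence was read.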

[18] = target: Androgen receptor (Homo sapiens) (UniProt P10275); assay: qHTS assay to identify small molecule antagonists of the androgen receptor (AR) signaling pathway (AID 743035; active means well fitted inhibition curve with a large enough effect in the signal ratio in the repeat runs, not every such curve was filed as active; inconclusive means weak or mixed curves, or effect the other way; inactive means no such curve, though single readings can be large or run the other way; the % refers to the signal ratio; further: potency means the concentration at half of the fitted maximal effect)
Summary of the method: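 Fluorescence from a beta-lactamase FRET substrate (LiveBLAzer B/G, 2 h, room temperature) measured inhibition of R1881-stimulated signaling in GeneBLAzer AR-UAS-bla HEK293 cells exposed to compound for 16 h at 37C.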

[19] = target: Androgen receptor (Homo sapiens) (UniProt P10275); assay: qHTS assay to identify small molecule agonists of the androgen receptor (AR) signaling pathway (AID 743036; active means well fitted activation curve with a large enough effect in the signal ratio in the repeat runs, with a control signal flat, not every such curve was filed as active; inconclusive means weak or mixed curves, or effect the other way; inactive means no such curve, though single readings can be large or run the other way; the % refers to the signal ratio)
Summary of the method: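 Following a 4 h settling period, AR-UAS-bla HEK293 cells were dosed with compounds for 16 h at 37C. A 2 h room-temperature incubation with LiveBLAzer B/G FRET substrate preceded the fluorescence measurement.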
Tags describe the fitted curve by direction and shape or compound fluorescence and quenching.

SMILES	outcome [1]	Potency [2]	outcome [3]	outcome [4]	outcome [5]	Potency [6]	Potency [7]	Potency [8]	Potency [9]	Potency [10]	Potency [11]	Potency [12]	Potency [13]	Potency [14]	Potency [15]	Potency [16]	Potency [17]	Potency [18]	Potency [19]
CO/N=C(\C(=O)N[C@@H]1C(=O)N2C(C(=O)O)=C(CSc3nc(C)c(CC(=O)O)s3)CS[C@H]12)c1csc(N)n1	inactive	inactive	inactive	inactive	inactive	inactive	inactive	inactive	inactive	inactive	inactive	inactive	inactive	inactive	–	–	–	–	–
Cc1c(O)c(=O)ccn1C	inactive	inactive	inactive	inactive	inactive	inactive	inactive	inactive	inactive	inactive	inactive	inactive	inactive	inactive	inactive	–	–	–	–
Cc1ccc2nc(-c3ccc(N)cc3)sc2c1S(=O)(=O)O	inactive	15800 nM (active)	inactive	inactive	inactive	25100 nM [fluorescent] (active)	inactive	22400 nM [fluorescent] (active)	inactive	inactive	–	26900 nM (active)	inactive	inactive	inactive	inactive	inactive	–	–
CC(C)CCC[C@@H](C)[C@H]1CC[C@H]2[C@@H]3CC[C@@H]4C[C@H](O)CC[C@]4(C)[C@H]3CC[C@]12C	inactive	inactive	inactive	inactive	inactive	inactive	inactive	inactive	inactive	inactive	inactive	inactive	inactive	inactive	–	–	–	–	–
CNC(=O)C[C@@H](N)C(=O)N[C@@H](C(=O)N[C@@H]1C(=O)N2[C@@H]1SC(C)(C)[C@@H]2C(=O)O)c1ccc(O)cc1	inactive	inactive	inactive	inactive	inactive	inactive	inactive	inactive	inactive	inactive	inactive	inactive	–	inactive	–	–	–	–	–
O=C1CCC(c2ccc(-n3ccnc3)cc2)=NN1	inactive	inactive	inactive	inactive	inactive	inactive	inactive	inactive	inactive	inactive	–	inactive	inactive	inactive	–	inactive	–	–	–
C[C@H](Cc1ccc(O)c(O)c1)[C@@H](C)Cc1ccc(O)c(O)c1	inactive	inactive	inactive	inactive	inactive	inactive	inactive	inactive	inactive	inactive	–	10600 nM (active)	–	inactive	–	23700 nM (active)	–	–	–
C[C@H]1O[C@@H](O[C@H]2CC[C@@]3(C)[C@H](CC[C@@H]4[C@@H]3C[C@@H](O)[C@]3(C)[C@@H](C5=CC(=O)OC5)CC[C@]43O)C2)C[C@H](O)[C@@H]1O[C@H]1C[C@H](O)[C@H](O[C@H]2C[C@H](O)[C@H](O[C@@H]3O[C@H](CO)[C@@H](O)[C@H](O)[C@H]3O)[C@@H](C)O2)[C@@H](C)O1	inactive	inactive	inactive	inactive	inactive	inactive	inactive	inactive	inactive	1340 nM (active)	1330 nM (active)	1500 nM (active)	268 nM (active)	inactive	–	1330 nM (active)	–	1200 nM (active)	–
O=C(O)c1cc(=O)c2c3nc4ccccc4oc-3cc(=O)c2[nH]1	inactive	inactive	inactive	inactive	inactive	inactive	inactive	inactive	inactive	inactive	–	–	inactive	–	–	inactive	–	–	–
O=P(O)(O)CP(=O)(O)O	inactive	inactive	inactive	inactive	inactive	inactive	inactive	inactive	inactive	inactive	inactive	inactive	inactive	inactive	–	–	inactive	–	inactive
CCN(CC)CCOC[C@H]1O[C@@H](O)[C@H](OCCN(CC)CC)[C@@H](O)[C@@H]1O	inactive	inactive	inactive	inactive	inactive	inactive	inactive	inactive	inactive	inactive	–	inactive	inactive	inactive	inactive	inactive	–	–	–
C[Se]CC[C@H](N)C(=O)O	inactive	inactive	inactive	inactive	inactive	inactive	inactive	inactive	inactive	inactive	inactive	inactive	–	inactive	inactive	–	–	–	–
C[C@@H]1O[C@@H](OC[C@H]2O[C@@H](Oc3c(-c4ccc(OCCO)c(OCCO)c4)oc4cc(OCCO)cc(O)c4c3=O)[C@H](O)[C@@H](O)[C@@H]2O)[C@H](O)[C@H](O)[C@H]1O	inactive	inactive	inactive	inactive	inactive	inactive	inactive	inactive	inactive	–	inactive	inactive	inactive	inactive	inactive	–	inactive	–	inactive
COc1c(Br)cc(Br)c(C)c1Br	inactive	inactive	inactive	inactive	inactive	inactive	inactive	inactive	inactive	inactive	inactive	inactive	–	inactive	–	inactive	–	–	–
CC(=O)OCC(=O)[C@@]1(O)CC[C@H]2[C@@H]3C[C@H](C)C4=CC(=O)C=C[C@]4(C)[C@H]3[C@@H](O)C[C@@]21C	inactive	inactive	inactive	inactive	inactive	inactive	inactive	inactive	134 nM [inconclusive] (active)	inactive	inactive	–	inactive	inactive	–	inactive	–	–	–
